# According to PubChem BioAssay (NCI):
# Where “and” joins values, the source holds several entries; their conditions need not be identical. Identical values can stand only once. This is part of a sample that, as a whole, favours compounds with a hit. Of some 83,000 tested, about 20% had one in any assay.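 Single-concentration screen, 48 h exposure, 96-well plates. Endpoint: percent growth. Below 10 = active.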 Calls of active or inactive are those of the source.
# Tested on: HL-60(TB) leukemia
# Assay: NCI-60 one-dose screen, 48 h (100 = growth as untreated, 0 = no growth, -100 = all killed)
# Settings: 10 µM unless noted
row,Compound,growth
1,CC1CCN(S(=O)(=O)c2ccc(S(=O)(=O)N3CCCC(c4nc5c(nnn5Cc5cccc(Cl)c5)c(=O)[nH]4)C3)cc2)CC1 (stereo unspecified),16.1% (inactive)
2,C#Cc1cccc(Nc2ncnc3ccc(-c4cncc(NS(C)(=O)=O)c4)cc23)c1,4% (active)
3,O=C(NN1C(=O)CSC1c1ccc(Cl)cc1)c1[nH]c2ccc(F)cc2c1-c1ccccc1 (stereo unspecified),35.5% (inactive)
4,CCN(CC)CCNc1cc(-c2cccc(OC(F)(F)F)c2)nc2ccc(N3CCCC3)cc12,-55.4% (active) and -26.1% (active) and 12.6% (inactive)
5,Cc1ccc(CNc2ccc(Cl)cc2NCc2ccc(C)c(O)c2)cc1O,8.41% (active)
6,C=C1C(=O)O[C@H]2[C@H]1CC/C(COC(=O)NCCc1ccc(OC)cc1)=C\CC[C@@]1(C)O[C@@H]21,-22% (active)
7,CN(C)C(=S)SC(=S)N(C)C,103% (inactive) and 93.8% (inactive)
8,COc1ccc(/C=C(\C#N)c2ccc([N+](=O)[O-])cc2)c2ccccc12,85.4% (inactive)
9,COC(=O)C1=C(C(=O)ONCCN(C)C)C2C=CC1(C(Cc1ccccc1)Nc1ccc(F)cc1)O2 (stereo unspecified),35.8% (inactive)
10,COc1ccc(/C(C#N)=C/c2ccccn2)cc1,91.8% (inactive) and 78.1% (inactive)
11,O=C1Cc2ccccc2C(=O)N1,67.6% (inactive)
12,O=[N+]([O-])c1ccc(N/N=C\c2cc(Br)ccc2O)nc1,11.7% (inactive) and -8.74% (active)
13,CCOc1ccc(Nc2nc3c(s2)C(=O)c2ccccc2C3=O)cc1,25.1% (inactive)
14,CC(=O)/C(=C\c1c(-c2ccccc2)[nH]c2ccccc12)S(=O)(=O)c1ccccc1,-68.4% (active)
15,O=C(Nc1cc(C(F)(F)F)cc(C(F)(F)F)c1)c1cc(Cl)ccc1O,-24.6% (active) and -49% (active)
16,Nc1ccccc1NC(=O)c1ccc(CCCC(=O)Nc2ccc(C3CC3N)cc2)cc1 (stereo unspecified),24.6% (inactive)
17,Nc1c(C(=O)Nc2ccccc2C(F)(F)F)sc2nc3c(cc12)CCC3,86.8% (inactive)
18,Cc1c(C(=O)NC(Cc2ccccc2)C(O)C(=O)NCc2ccc(F)cc2)[nH]c2ccccc2c1=O (stereo unspecified),82% (inactive)

row,Compound,growth
1,COc1ccc(/C=C/C(=O)c2cccc(OCCCCOc3cccc(C(=O)/C=C/c4ccc(OC)c(OC)c4)c3)c2)cc1OC,68.6% (inactive)
2,COc1cc(C)cc2oc3oc(=O)c(-c4nc5ccccc5s4)cc3c(=O)c12,109% (inactive)
3,O=C(c1cc2ccccc2o1)c1nn(-c2ccccc2)/c(=N/N=Cc2cn(-c3ccccc3)nc2-c2cc3ccccc3oc2=O)s1,98.2% (inactive)
4,CNc1cc2nc3cc(NC)c(C)cc3cc2cc1C,18.9% (inactive)
5,COc1cc2c(cc1OC)C(C(CCCCCC(CCC(C)C)C1NCCc3cc(OC)c(OC)cc31)CCC(C)C)NCC2 (stereo unspecified),-12.4% (active)
6,C=C(C)[C@@H]1CCC[C@]2(COS(=O)(=O)c3ccc(C)cc3)CC[C@]3(C)[C@@H](CC[C@@H]4[C@@]5(C)CCCNC(C)(C)[C@@H]5CC[C@]43C)[C@@H]12,-35% (active)
7,CCSc1nnc2c3cc(Br)ccc3n(C)c2n1,110% (inactive)
8,O=C(/C=C/c1ccco1)Nc1ncc(Cc2cccc(C(F)(F)F)c2)s1,-53.6% (active)
9,COc1ccc(N)c2c1C(=O)c1ccccc1C2=O,45.8% (inactive)
10,CC(C)N(CCOc1cccc(-c2nc3sccn3c2-c2ccnc(S(C)(=O)=O)n2)c1)C(C)C,80.8% (inactive)
11,Cc1onc(-c2ccccc2)c1C(=O)N/N=C/c1cc(Cl)cc(Cl)c1O,15.7% (inactive)
12,COc1cccc(CNc2ccc3ncnc(Nc4ccc(F)c(Cl)c4)c3c2)c1,93.6% (inactive)
13,O=C1CC(=NCC(=O)n2c(-c3ccccc3)nc3ccccc32)NN1,107% (inactive)
14,CCCCCCN(CCCCCC)C(=N)c1ccnc2ccccc12,43.2% (inactive)
15,NC(=S)N1N=C(c2ccccc2)CC1c1cn(-c2ccccc2)nc1-c1ccc(OCc2ccccc2)cc1 (stereo unspecified),114% (inactive)
16,Cc1ccc(C(=O)c2ccc(C)cc2)cc1,92.5% (inactive) and 98.6% (inactive)
17,Cc1cc(C)n2nc(SCC(=O)Nc3sc4c(c3C(N)=O)CCC4)nc2n1,117% (inactive)
18,O=C(Nc1nc2ccccc2s1)c1ccc(F)cc1,111% (inactive)
